Laboratory results published in PubChem BioAssay (Tox21).
Values joined by “and” are separate entries in the source; they are usually repeats but may differ in a detail not shown here. Identical values can stand only once. Unmarked numbers belong to inactive results. Records with an inconclusive call do not appear. Entries that show only a call come without a potency. Active and inactive are the calls of the source. Unless noted, calls follow the shape of the dose curve; as a rule, active = well fitted curve in the direction sought with a large enough effect in the repeat runs; inconclusive = weak or mixed curves; inactive = no such curve, though single readings can be large; an effect the other way counts as inactive or inconclusive.

Experiments:
[1] = qHTS assay for small molecule agonists of the p53 signaling pathway (AID 651631; calls by dose curve; also: nearly all actives have a fitted effect of over 15% in size; also: potency is read from the fitted curve at half-maximal effect)
Summary of the method: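 Read-out is beta-lactamase FRET fluorescence measured 2 h after substrate addition at room temperature, in HCT-116 cells with a p53 response element-driven reporter exposed to compounds for 16 h at 37 °C.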

[2] = qHTS assay for small molecules that induce genotoxicity in human embryonic kidney cells expressing luciferase-tagged ATAD5 (AID 651632); also: nearly all actives have a fitted effect of over 15% in size; also: potency is read from the fitted curve at half-maximal effect
Summary of the method: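 A rise in luciferase signal from ATAD5-tagged HEK293T cells marks genetic stress. Cells were exposed to compounds for 16 hr at 37C, 5% CO2, then luciferase was quantified after a 30 min room-temperature incubation with Amplite.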

[3] = qHTS assay for small molecule agonists of the p53 signaling pathway - cell viability (AID 651633; calls by dose curve; also: nearly all actives have a fitted effect of over 30% in size; also: potency is read from the fitted curve at half-maximal effect)
Summary of the method: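 Viability counter-read: CellTiter-Glo luminescence (30 min, room temperature) in the same p53RE-bla plates. These plates had been exposed to compounds for 16 h at 37 C.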

[4] = qHTS assay for small molecules that induce genotoxicity in human embryonic kidney cells expressing luciferase-tagged ATAD5 - cell viability (AID 651634; calls by dose curve; also: nearly all actives have a fitted effect of over 25% in size; also: potency is read from the fitted curve at half-maximal effect)
Summary of the method: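 Cytotoxicity counter-readout: after 15.5 hr compound treatment at 37C, live-cell protease activity in ATAD5-luciferase HEK293T cells measured by CellTiter-Fluor fluorescence, 30 min development at 37C.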

[5] = qHTS assay for small molecule disruptors of the mitochondrial membrane potential - cell viability (AID 720634; calls by dose curve;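 also: human HepG2 liver cancer cells; series mostly up to about 83 µM; nearly all actives have a fitted effect of over 20% in size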)
Summary of the method: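 Cytotoxicity was quantified from ATP content by CellTiter-Glo luminescence in the same wells as the MMP dye read-out. HepG2 (2,000 cells/well) were plated overnight and exposed to compounds for 1 hr at 37 C.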

[6] = qHTS assay for small molecule disruptors of the mitochondrial membrane potential (AID 720635); also: potency is read from the fitted curve at half-maximal effect
Summary of the method: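 Mitochondrial membrane potential tracked with Mito-MPS dye, red aggregates (ex 540/em 590 nm) against green monomers (ex 490/em 535 nm). Compound treatment 1 hr at 37C, dye 30 min in HepG2.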

[7] = qHTS assay to test for compound auto fluorescence at 590 nm (red) in HepG2 cells (AID 720674)
Summary of the method: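 Red autofluorescence (Ex/Em 540/590 nm, Rose Bengal sodium equivalents) was measured in HepG2 cells, 2,000 per well in MEM plus 10% FBS, plated overnight at 37 C. Readings were taken 1 hr after adding 23 nL compound or DMSO, at 37 C and 5% CO2.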

[8] = qHTS assay to test for compound auto fluorescence at 535 nm (green) in HepG2 cells (AID 720675)
[9] = qHTS assay to test for compound auto fluorescence at 460 nm (blue) in HEK293 cells (AID 720678)
Summary of the method: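 Intrinsic compound fluorescence is recorded in live HEK293 cultures after overnight incubation at 37C, 5% CO2, using excitation 405 nm and emission 460 nm. Values are referenced to triamterene.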

[10] = qHTS assay to test for compound auto fluorescence at 590 nm (red) in HEK293 cells (AID 720679)
Summary of the method: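 Red autofluorescence, HEK293 cells: 2,000 cells/well; attach 4-5 hr 37C; add 23 nL cpd or DMSO; incubate o/n 37C 5% CO2; read Ex540/Em590; Rose Bengal sodium reference.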

[11] = qHTS assay to test for compound auto fluorescence at 535 nm (green) in HEK293 cells (AID 720680)
[12] = qHTS assay to test for compound auto fluorescence at 460 nm (blue) in HEK293 cell free culture (AID 720681)
Summary of the method: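 Blue fluorescence (Ex 405/Em 460 nm, triamterene-equivalent) was read immediately after pin transfer of compound or DMSO into medium (DMEM, 10% FBS) without cells.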

[13] = qHTS assay to test for compound auto fluorescence at 535 nm (green) in HEK293 cell free culture (AID 720682)
Summary of the method: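 Fluorescein serves as the green reference fluorophore; each compound's intrinsic emission at 535 nm (excitation 485 nm) is reported as an equivalent amount of that dye, measured in serum-containing DMEM without cells.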

[14] = qHTS assay to test for compound auto fluorescence at 590 nm (red) in HEK293 cell free culture (AID 720683)
Summary of the method: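 Red-channel autofluorescence of compounds in culture medium (DMEM, 10% FBS), no cells, measured at 540/590 nm. Rose Bengal sodium is the reference fluorophore for equivalence.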

[15] = qHTS assay to test for compound auto fluorescence at 590 nm (red) in HepG2 cell free culture (AID 720684)
Summary of the method: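 Cell-free; medium MEM + 10% FBS; compound or DMSO added by pintool; read Ex 540/Em 590 nm; Rose Bengal sodium as red reference fluorophore.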

[16] = qHTS assay to test for compound auto fluorescence at 460 nm (blue) in HepG2 cell free culture (AID 720685)
Summary of the method: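 Cell-free plates of MEM plus 10% FBS received 23 nL compound or DMSO vehicle; blue-channel (405/460 nm) intensity scored against triamterene as reference fluorophore.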

[17] = qHTS assay to test for compound auto fluorescence at 535 nm (green) in HepG2 cell free culture (AID 720686)
[18] = qHTS assay to test for compound auto fluorescence at 460 nm (blue) in HepG2 cells (AID 720687)
Summary of the method: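 Blue-channel autofluorescence (Ex/Em 405/460 nm, triamterene-equivalent) was measured after 1 hr compound exposure at 37 C, 5% CO2. Cells were HepG2, plated overnight at 37 C in MEM plus 10% FBS.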

[19] = target: Glucocorticoid receptor (Homo sapiens) (UniProt P04150); test: qHTS assay to identify small molecule antagonists of the glucocorticoid receptor (GR) signaling pathway (AID 720692; active = well fitted inhibition curve with a large enough effect in the signal ratio in the repeat runs, not every such curve was filed as active; the % refers to the signal ratio)
Summary of the method: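 Inhibition of dexamethasone-driven (5 nM final) beta-lactamase expression was measured in GRE-reporter HeLa cells over 18 h at 37C. Fluorescence was read after 2 h with the B/G FRET substrate at room temperature.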

Sequence of Glucocorticoid receptor (Homo sapiens) (P04150 whole entry, looked up): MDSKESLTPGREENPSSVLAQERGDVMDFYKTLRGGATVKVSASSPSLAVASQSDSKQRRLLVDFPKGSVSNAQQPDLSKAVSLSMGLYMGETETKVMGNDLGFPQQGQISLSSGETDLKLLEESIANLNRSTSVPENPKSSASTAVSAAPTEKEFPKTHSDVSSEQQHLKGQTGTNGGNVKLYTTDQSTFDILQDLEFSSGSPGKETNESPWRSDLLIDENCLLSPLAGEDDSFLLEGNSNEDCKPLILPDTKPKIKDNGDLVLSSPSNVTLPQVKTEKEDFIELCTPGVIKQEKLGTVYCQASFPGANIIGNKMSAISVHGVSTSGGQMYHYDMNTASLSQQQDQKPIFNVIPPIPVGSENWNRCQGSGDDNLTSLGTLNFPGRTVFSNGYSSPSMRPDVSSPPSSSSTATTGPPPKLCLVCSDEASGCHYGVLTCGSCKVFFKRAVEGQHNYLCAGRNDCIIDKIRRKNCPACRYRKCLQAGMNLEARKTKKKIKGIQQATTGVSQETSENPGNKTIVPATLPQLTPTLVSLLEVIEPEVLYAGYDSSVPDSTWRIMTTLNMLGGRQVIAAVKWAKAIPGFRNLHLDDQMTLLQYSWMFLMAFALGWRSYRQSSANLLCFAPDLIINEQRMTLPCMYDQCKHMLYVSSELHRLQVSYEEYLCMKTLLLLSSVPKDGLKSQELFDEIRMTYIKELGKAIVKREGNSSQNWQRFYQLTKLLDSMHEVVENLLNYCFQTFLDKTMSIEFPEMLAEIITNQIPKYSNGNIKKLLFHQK

Compound | Potency [1] | Potency [2] | Potency [3] | Potency [4] | Potency [5] | Potency [6] | Potency [7] | Potency [8] | Potency [9] | Potency [10] | outcome [11] | Potency [12] | outcome [13] | Potency [14] | Potency [15] | Potency [16] | Potency [17] | Potency [18] | Potency [19]
O=C1c2ccccc2Cc2ccccc21 | inactive | inactive | inactive | inactive | inactive | 12.3 µM (active) | inactive | inactive | inactive | inactive | inactive | inactive | inactive | inactive | inactive | inactive | inactive | inactive | 
Cc1c(C)c2c(c(C)c1O)CCC(C)(COc1ccc(CC3SC(=O)NC3=O)cc1)O2 (stereo unspecified) | 29.8 µM (active) and 54.5 µM (active) | inactive | 29.8 µM (active) and 61.1 µM (active) | inactive | inactive | 9.44 µM (active) and 10.9 µM (active) | inactive | inactive | inactive |  | inactive | inactive | inactive | inactive | inactive | inactive | inactive | inactive | 
CSc1ccc(C(=O)c2[nH]c(=O)[nH]c2C)cc1 | inactive | inactive | inactive | inactive | inactive | inactive | inactive | inactive | inactive |  | inactive | inactive | inactive | inactive | inactive | inactive | inactive | inactive | 
N=C1N=C(N)c2ccccc21 | 24.3 µM (active) | 21.7 µM (active) | 21.7 µM (active) |  | inactive |  | inactive | inactive | inactive | inactive | inactive | inactive | inactive | inactive | inactive | inactive |  | inactive | 
CCC(C)(C)C1CCCCC1OC(C)=O (stereo unspecified) | inactive | inactive | inactive | inactive | inactive |  |  | inactive | inactive | inactive | inactive | inactive | inactive | inactive | inactive | inactive | inactive | inactive | 
CCC(N)(CO)CO |  | inactive | inactive | inactive | inactive | inactive | inactive | inactive | inactive |  | inactive | inactive | inactive | inactive | inactive | inactive | inactive | inactive | inactive
[Cl][Bi]([Cl])([c]1ccccc1)([c]1ccccc1)[c]1ccccc1 | 24.2 µM (active) |  | 21.6 µM (active) | 60.8 µM (active) |  | 43 µM (active) | inactive | inactive | inactive | inactive | inactive | inactive | inactive | inactive | inactive | inactive | inactive | inactive | 
